Bioassay records (PubChem)
BAZ2B inh = qHTS Assay for Inhibitors of BAZ2B; Bromodomain adjacent to zinc finger domain protein 2B (Homo sapiens), Q9UIF8; AlphaScreen BAZ2B-H3K14Ac peptide displacement; Potency, µM (top dose mostly 114 µM), inactives show at the highest dose activity change, negative = inhibition, most hits filed as inhibitors; 4.4% of 360,000 active; AID 504333, 2011; also: % is scaled to controls: 0 for no effect and ±100 for the full control effect; nearly all actives have a fitted effect of over 60% in size
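In this displacement format the biotinylated H3(5-23) peptide acetylated at Lys14 serves as ligand at 50 nM, with BAZ2B at 50 nM in PBS pH 7.4 containing 0.01% Tween-20. Donor and acceptor beads are 10 ug/mL final.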
G9a block = qHTS Assay for Inhibitors of Histone Lysine Methyltransferase G9a; G9a H3K9 monomethylation, AlphaScreen, 2 h; Potency, µM (highest dose often 102 µM), for the others: at the highest dose activity, negative = inhibition, most hits filed as inhibitors; 8.8% of 350,000 active; also: % is scaled to controls: 0 for no effect and ±100 for the full control effect; nearly all actives have a fitted effect of over 75% in size
Target sequence (Q96KQ7 913-1193 limits assumed): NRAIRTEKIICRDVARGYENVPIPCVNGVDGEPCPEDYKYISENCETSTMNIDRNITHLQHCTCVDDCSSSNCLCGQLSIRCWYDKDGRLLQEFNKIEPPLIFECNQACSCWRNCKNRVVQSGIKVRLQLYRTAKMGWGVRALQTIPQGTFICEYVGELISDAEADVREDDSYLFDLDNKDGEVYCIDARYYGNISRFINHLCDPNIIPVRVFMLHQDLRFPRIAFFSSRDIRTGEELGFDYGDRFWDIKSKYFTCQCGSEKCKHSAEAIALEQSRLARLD
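Signal arises when biotinylated H3K9 peptide, once monomethylated, bridges streptavidin donor and antibody-captured acceptor beads. Enzyme at 20 nM was preincubated 15 min with test compounds; peptide 500 nM and SAM 20 uM then reacted for 2 h.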
L3MBTL1 inh = qHTS Assay for the Inhibitors of L3MBTL1; Lethal(3)malignant brain tumor-like protein 1 (Homo sapiens), Q9Y468; AlphaScreen L3MBTL1–H3K9me1 peptide binding; Potency, µM (top dose mostly 57.1 µM), for inactives: at the highest dose activity, negative = inhibition, hits mostly inhibitors; 0.66% of 230,000 active; AID 485360, 2010; also: % is scaled to controls: 0 for no effect and ±100 for the full control effect; nearly all actives have a fitted effect of over 60% in size
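L3MBTL1 (50 nM) pre-complexed 30 min with biotinylated H3(1-15)K9me1 peptide (75 nM), then compounds added for 30 min at room temperature; AlphaScreen streptavidin donor/nickel chelate acceptor beads (10 ug/mL final) read after 30 min dark incubation.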
HP1b chromo inh = HTS for Inhibitors of HP1-beta Chromodomain Interactions with Methylated Histone Tails; 0.56% of 390,000 active; Potency, µM (highest dose often 114 µM), inactives show top-dose activity change, negative = inhibition, actives largely listed as inhibitors; AlphaScreen HP1-beta / biotin-H3K9me3 peptide binding; also: nearly all actives have a fitted effect of over 70% in size
Target sequence (P83916 whole entry, looked up): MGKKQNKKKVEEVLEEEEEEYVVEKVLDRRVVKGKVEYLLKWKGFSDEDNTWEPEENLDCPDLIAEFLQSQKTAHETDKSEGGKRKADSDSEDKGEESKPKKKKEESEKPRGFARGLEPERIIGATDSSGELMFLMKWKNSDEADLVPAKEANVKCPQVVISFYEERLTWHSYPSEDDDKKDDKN
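AlphaScreen: HP1-beta (50 nM) preformed 30 min with biotin-H3(1-18)K9me3 peptide (50 nM) in PBS pH 7.4, 0.01% Tween-20. Compound added for 30 min at RT, then streptavidin donor/nickel chelate acceptor beads (10 ug/mL) for 30 min.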
JMJD2A Tudor inh = qHTS Assay for Inhibitors of JMJD2A-Tudor Domain. AID 504339, 2011. Lysine-specific demethylase 4A (Homo sapiens), O75164. 4.4% of 390,000 active. Potency, µM (series often up to 114 µM), for the others: top-dose activity change, negative = inhibition, most hits filed as inhibitors. AlphaScreen JMJD2A-Tudor / H3K4me3 peptide binding; also: % is scaled to controls: 0 for no effect and ±100 for the full control effect; nearly all actives have a fitted effect of over 50% in size
* = called active by the depositor; ? = inconclusive; · = no result given; ! = a repeat was not active; [ ] = remark or other dose. Shown are actives, neighbours in structure and some others; about 11% of the full set was active somewhere. Calls follow the shape of the dose curve; as a rule, active = well fitted inhibition curve with a large enough effect; inconclusive = small, poorly fitted or top-dose-only effect; inactive = no such curve, though single readings can be large or run the other way. Potency is read from the fitted curve at half-maximal effect.

SMILES | BAZ2B inh | G9a block | L3MBTL1 inh | HP1b chromo inh | JMJD2A Tudor inh
COc1ccccc1OCC(=O)Nc1nc2c(s1)CC(C)CC2 (stereo unspecified) | -17% | -37%[59 µM] | · | 15% | -30%
CCCCn1c(N)c(N(CC(C)C)C(=O)C2CCN(C(=O)c3ccc(Cl)cc3)CC2)c(=O)[nH]c1=O | -2% | ? | 5% | 48% | -5%
CCc1ccc(NS(=O)(=O)c2cccc3nonc23)cc1 | ? | 45µM* | · | -12% | -26%[11.4 µM]
O=c1c2cc(NC(=S)NCc3ccccn3)ccc2nc2n1CCCCC2 | ? | 40µM* | -13% | 20% | -35%
COCCOC(=O)C1=C(C)N=C2SCCC(=O)N2C1c1ccc(OCc2ccccc2)c(OC)c1 (stereo unspecified) | -1% | 9%[59 µM] | · | 15% | -20%
Cc1nnc(NC(=O)c2cccc(F)c2)s1 | -28% | -35%[59 µM] | -3% | 41% | -35%
Cc1cc(CNC(=O)CC2C(=O)NCCN2Cc2ccc(-c3ccccc3)cc2)nn1C (stereo unspecified) | -38% | -23% | -6% | 39% | -13%
CC1(C(=O)O)CCC2(C)CCC3(C)C(=CC(=O)C4C5(C)CCC(O)C(C)(C)C5CCC43C)C2C1 (stereo unspecified) | · | -6%[12.7 µM] | · | · | ·
CCn1ccc2cc(S(=O)(=O)N3CCC(C(=O)NCC(C)c4ccccc4)CC3)ccc21 (stereo unspecified) | 4% | -1%[59 µM] | · | 24%[57 µM] | -2%
CC(=O)c1ccc(NC(=S)Nc2cccc3cnccc23)cc1 | ? | ? | · | 3% | -12%
Cc1ccc(OCC(=O)Nc2cccc(C(=O)OCc3cc(=O)n4nc(C)sc4n3)c2)cc1 | 1% | 3%[12.7 µM] | · | 31% | 10%
N#CC1=C(N)Nc2ncnn2C1c1ccccc1 (stereo unspecified) | 5% | 22%[59 µM] | 7% | · | ·
COc1ccc(C2Nc3ccccc3C(=O)N2Cc2ccccc2Cl)cc1COc1ccc(NC(C)=O)cc1 (stereo unspecified) | · | · | · | · | -19%
O=C(NCCS(=O)(=O)NC1CCCC1)c1ccccc1 | 11% | -40% | 3% | 17% | -11%
NS(=O)(=O)c1ccc(CNC(=O)c2csc3c2CCCC3)cc1 | -13% | 20µM* | 1% | 15% | -3%
O=C(NNc1ccc(Cl)cc1)C1CCC1 | -2% | 18µM* | 6% | 53% | -19%
CCOC(=O)N1CCN(C(=O)c2ccc(Cn3c(=S)[nH]c4cc5c(cc4c3=O)OCO5)cc2)CC1 | 10% | 7.1µM* | 5% | 11% | ?
N#CC(C#N)=c1ccc2c(c1)NC1(CCCCC1)N=2 | 13µM* | 11µM* | 28µM* | 32µM* | 22µM*
C=CCn1c(SCC(=O)NC2CCCCC2)nnc1-c1ccccn1 | 79µM* | 10% | · | 32% | -8%
CC(C(=O)NC(=O)NC1CCCCC1)N(C)CC(=O)Nc1ccc(F)c(F)c1F (stereo unspecified) | 11% | 5% | -2% | 6% | -22%
CC1CCc2onc(C(=O)N3CCN(c4ccc(F)cc4)CC3)c2C1 (stereo unspecified) | 0%[57.1 µM] | 2%[59 µM] | · | 15% | -10%
COc1ccc(-c2[nH]c(-c3ccc4c(c3)OCO4)nc2-c2ccccc2)cc1 | ? | ? | -23% | -21% | ?
C=CCNC(=O)CSc1nc2cc(C(=O)OCC)ccc2n1CC | -4% | 8% | · | 18% | -6%
COc1ccc(NC(=O)CCc2c(C)nc3c(-c4ccccc4)c(C)nn3c2C)cc1Cl | 1% | -5%[59 µM] | · | 32% | 10%
CCc1ccc(CNC(=O)c2cnc3sc(N(CC)CC)nn3c2=O)cc1 | -3% | 20%[59 µM] | · | -1% | -11%
SMILES | BAZ2B inh | G9a block | L3MBTL1 inh | HP1b chromo inh | JMJD2A Tudor inh
CCCN1CCc2c(sc(NC(=O)CCS(=O)(=O)c3ccccc3)c2C(=O)OC)C1 | -19% | 40µM* | · | 25% | -15%
COC(=O)c1cc2c(cc1N)OCCO2 | ? | 56µM* | -3% | 21% | -22%
COc1cc(/C=C(\C#N)C(=O)Nc2nnc(C(F)(F)F)s2)ccc1OCc1ccc(C(F)(F)F)cc1C(F)(F)F | · | 8.4µM* | · | · | ·
CCN(CC)C(=O)c1sc(NC(=O)c2ccc3c(c2)OCO3)c(C(N)=O)c1C | -10% | · | · | 14% | 6%
S=c1[nH]nc(NCCCN2CCOCC2)s1 | 32µM* | 1.3µM* | 2% | ? | 3.5µM*
CCN1CCc2c(sc(-n3cccc3)c2C(C)NC(=O)Nc2ccccc2C)C1 (stereo unspecified) | ? | ? | · | -13% | -35%
Cc1cc[n+]2n1CC(O)C2 (stereo unspecified) | -14% | 1%[12.7 µM] | 15% | 22% | 5%
COc1cccc(C(=O)NC(=S)Nc2ccc(N3CCCC3)cc2)c1 | 13µM* | 8.9µM* | ? | ? | 40µM*
O=C(Nc1cccc(S(=O)(=O)N2CCCCCC2)c1)c1ccc2ccccc2n1 | -1% | ? | -2% | 26% | -16%
O=C(Cn1cnc2c(oc3ccccc32)c1=O)Nc1ccc(F)cc1F | ? | -49%[59 µM] | · | 7% | -31%
Cc1cccc(-c2nnc(C3CCN(S(=O)(=O)c4cccc(Cl)c4)CC3)o2)c1 | -13% | 3.2µM* | · | -6% | -29%
CCCN(CCC)c1nn2c(=O)c(C(=O)NCc3cc(Br)ccc3OC)cnc2s1 | -12% | 9%[59 µM] | · | -20% | -19%
Cn1c(CSCCOc2ccccc2)n[nH]c1=S | -21% | 10µM* | -8% | 5% | 6.3µM*
COc1cccc(C(=O)OCCNC(=O)c2cccnc2)c1 | -6% | 50µM* | · | 55% | -14%
Cc1ccc(Cc2nc3ccccc3nc2SCC(=O)N2CCCCC2)cc1 | 13% | 8%[59 µM] | · | 30%[57 µM] | -7%
C/C(=N/NS(=O)(=O)c1ccc(C)cc1)[C@H]1C[C@@H]1c1ccccc1 | 1% | 13µM* | 5% | 43% | 4%
COc1ccc(Cl)cc1NC(=O)CN1CCc2ccccc21 | ? | 22µM* | -12% | 27% | -26%
N#C/C(=C(/O)CCl)c1nnc2n1CCCCC2 | 79µM* | -40% | · | 0% | 20µM*
Cc1ccc2nc3sc(C(=O)Nc4ccc(F)cc4)cc3cc2c1 | ? | -50%[12.7 µM] | -2% | 16%[57 µM] | 40µM*
CCC(CO)Oc1cc(NCc2ccc(C)cc2)c2ncn(C(C)C)c2c1 (stereo unspecified) | · | · | -14% | -3% | 56µM*
O=C(Nc1cc(Cl)cc(Cl)c1)c1ccc(F)c(S(=O)(=O)N2CCCCCC2)c1 | -2% | 2%[59 µM] | · | 52% | -13%
O=C(CC1(O)C(=O)Nc2ccccc21)c1ccc(-n2cccc2)cc1 (stereo unspecified) | ? | ? | -9% | -11% | -18%
COc1ccc(-n2c(-c3ccccc3)cc3c2CCCC3=O)cc1 | 11µM* | 13µM* | 32µM* | ? | 32µM*
